Laboratory results as given in the supplement of paper PMC10849652.
Targets with a hit are over-represented here; the source holds about 8,800 in all. About 0.5% of all pairs of compound and target were hits. Unmarked numbers belong to inactive results.

Tests used:
Assay in all cases: log2 fold change, soluble protein after heating vs DMSO (PISA); higher = thermal stabilisation; K562 lysate, 10 uM; active = over 0.2 and 3.5 SD of the protein, either way, in both replicates (recomputed)
erlotinib = compound: C#Cc1cccc(Nc2ncnc3cc(OCCOC)c(OCCOC)cc23)c1 [erlotinib]
Method in brief: (§1)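 A 30 min treatment with 10 μM compound was applied to crude K562 extract at 1 mg/mL protein in PBS pH 7.4 with 1 mM MgCl2. Heating for 3 min spanned 48°C-58°C, after which aliquots were pooled, adjusted to 0.5% NP-40 at 4°C and spun at 21,000xg for 90 min. TMTpro 16plex LC-MS/MS of the supernatant, with channel sums equalised, gave values recorded as log-two fold change in thermal stability against solvent controls, from duplicates.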

[1] = compound: C/C(=N\NC(=O)C1=CC(=CC=C1)S(=O)(=O)N2CCOCC2)/C3=C(C=CC(=C3)Cl)O
Method in brief: as §1

[2] = compound: C1=CC(=CC=C1C2=NC3=C(N2)C=C(C=C3)C(=O)N)OC4=CC=C(C=C4)Cl
Method in brief: as §1

[3] = compound: C1=CC2=C(C=CC(=C2)/C=C\3/C(=O)NC(=NCC4=CC=CS4)S3)N=C1
Method in brief: as §1

[4] = compound: C1=CC2=NC=CN=C2C=C1/C=C/3\C(=O)NC(=O)S3
Method in brief: as §1

[5] = compound: C1=CC=C(C=C1)C2=NC(=C(N2)C3=CC=NC=C3)C4=CC(=C(C=C4)Cl)O
Method in brief: as §1

[6] = compound: C1=CC=C2C(=C1)C3=NNC4=CC=CC(=C43)C2=O
Method in brief: as §1

IRAK-1-4 Inhibitor I = compound: C1COCCN1CCN2C3=CC=CC=C3N=C2NC(=O)C4=CC(=CC=C4)[N+](=O)[O-] [IRAK-1-4 Inhibitor I]
Method in brief: as §1

ibrutinib = compound: C=CC(=O)N1CCC[C@@H](n2nc(-c3ccc(Oc4ccccc4)cc3)c3c(N)ncnc32)C1 [ibrutinib]
Method in brief: as §1

ralimetinib = compound: CC(C)(C)Cn1c(N)nc2ccc(-c3[nH]c(C(C)(C)C)nc3-c3ccc(F)cc3)nc21 [ralimetinib]
Method in brief: as §1

[7] = compound: CC(C)(O)CC(=O)NCCn1ccc2ncnc(Nc3ccc(Oc4cccc(C(F)(F)F)c4)c(Cl)c3)c21
Method in brief: as §1

[8] = compound: CC(C)C1=C2N=C(C=C(N2N=C1)NCC3=CC=CC=C3)NCCCCCCN
Method in brief: as §1

[9] = compound: CC1=C(C(CC(=O)N1)C2=CC=C(C=C2)C(F)(F)F)C(=O)NC3=C(C=C4C(=C3)C=NN4)F
Method in brief: as §1

[10] = compound: CC1=C(C2=C(C=C1)C(=O)C3=CC=CC=C3N2CCCN)C
Method in brief: as §1

[11] = compound: CC1=C(C=C(C=C1)NC(=O)C2=CC(=CC=C2)C(C)(C)C#N)NC3=CC4=C(C=C3)N=CN(C4=O)C
Method in brief: as §1

[12] = compound: CC1=C(C=C(C=C1)NC(=O)C2=CC(=CC=C2)N(C)C)NC(=O)C3=CC=C(C=C3)O
Method in brief: as §1

[13] = compound: C1CCN(C1)C(=O)NC2=CC=CC(=C2)NC3=NC=C(C(=N3)NCCC4=CN=CN4)Br
Method in brief: as §1

[14] = compound: C1CN(CCC1(CC2=CC=C(C=C2)Cl)N)C3=NC=NC4=C3C=CN4
Method in brief: as §1

[15] = compound: CC(=O)c1cnc2ccc(-c3cc(Cl)c(O)c(Cl)c3)nc2c1N[C@H]1CC[C@H](CN(C)C)CC1
Method in brief: as §1

[16] = compound: CC1=CC=C(C=C1)SC2=C3C=C(SC3=CN=C2)C(=O)N
Method in brief: as §1

UniProt Q14571, sequence (Q14571 whole entry, looked up): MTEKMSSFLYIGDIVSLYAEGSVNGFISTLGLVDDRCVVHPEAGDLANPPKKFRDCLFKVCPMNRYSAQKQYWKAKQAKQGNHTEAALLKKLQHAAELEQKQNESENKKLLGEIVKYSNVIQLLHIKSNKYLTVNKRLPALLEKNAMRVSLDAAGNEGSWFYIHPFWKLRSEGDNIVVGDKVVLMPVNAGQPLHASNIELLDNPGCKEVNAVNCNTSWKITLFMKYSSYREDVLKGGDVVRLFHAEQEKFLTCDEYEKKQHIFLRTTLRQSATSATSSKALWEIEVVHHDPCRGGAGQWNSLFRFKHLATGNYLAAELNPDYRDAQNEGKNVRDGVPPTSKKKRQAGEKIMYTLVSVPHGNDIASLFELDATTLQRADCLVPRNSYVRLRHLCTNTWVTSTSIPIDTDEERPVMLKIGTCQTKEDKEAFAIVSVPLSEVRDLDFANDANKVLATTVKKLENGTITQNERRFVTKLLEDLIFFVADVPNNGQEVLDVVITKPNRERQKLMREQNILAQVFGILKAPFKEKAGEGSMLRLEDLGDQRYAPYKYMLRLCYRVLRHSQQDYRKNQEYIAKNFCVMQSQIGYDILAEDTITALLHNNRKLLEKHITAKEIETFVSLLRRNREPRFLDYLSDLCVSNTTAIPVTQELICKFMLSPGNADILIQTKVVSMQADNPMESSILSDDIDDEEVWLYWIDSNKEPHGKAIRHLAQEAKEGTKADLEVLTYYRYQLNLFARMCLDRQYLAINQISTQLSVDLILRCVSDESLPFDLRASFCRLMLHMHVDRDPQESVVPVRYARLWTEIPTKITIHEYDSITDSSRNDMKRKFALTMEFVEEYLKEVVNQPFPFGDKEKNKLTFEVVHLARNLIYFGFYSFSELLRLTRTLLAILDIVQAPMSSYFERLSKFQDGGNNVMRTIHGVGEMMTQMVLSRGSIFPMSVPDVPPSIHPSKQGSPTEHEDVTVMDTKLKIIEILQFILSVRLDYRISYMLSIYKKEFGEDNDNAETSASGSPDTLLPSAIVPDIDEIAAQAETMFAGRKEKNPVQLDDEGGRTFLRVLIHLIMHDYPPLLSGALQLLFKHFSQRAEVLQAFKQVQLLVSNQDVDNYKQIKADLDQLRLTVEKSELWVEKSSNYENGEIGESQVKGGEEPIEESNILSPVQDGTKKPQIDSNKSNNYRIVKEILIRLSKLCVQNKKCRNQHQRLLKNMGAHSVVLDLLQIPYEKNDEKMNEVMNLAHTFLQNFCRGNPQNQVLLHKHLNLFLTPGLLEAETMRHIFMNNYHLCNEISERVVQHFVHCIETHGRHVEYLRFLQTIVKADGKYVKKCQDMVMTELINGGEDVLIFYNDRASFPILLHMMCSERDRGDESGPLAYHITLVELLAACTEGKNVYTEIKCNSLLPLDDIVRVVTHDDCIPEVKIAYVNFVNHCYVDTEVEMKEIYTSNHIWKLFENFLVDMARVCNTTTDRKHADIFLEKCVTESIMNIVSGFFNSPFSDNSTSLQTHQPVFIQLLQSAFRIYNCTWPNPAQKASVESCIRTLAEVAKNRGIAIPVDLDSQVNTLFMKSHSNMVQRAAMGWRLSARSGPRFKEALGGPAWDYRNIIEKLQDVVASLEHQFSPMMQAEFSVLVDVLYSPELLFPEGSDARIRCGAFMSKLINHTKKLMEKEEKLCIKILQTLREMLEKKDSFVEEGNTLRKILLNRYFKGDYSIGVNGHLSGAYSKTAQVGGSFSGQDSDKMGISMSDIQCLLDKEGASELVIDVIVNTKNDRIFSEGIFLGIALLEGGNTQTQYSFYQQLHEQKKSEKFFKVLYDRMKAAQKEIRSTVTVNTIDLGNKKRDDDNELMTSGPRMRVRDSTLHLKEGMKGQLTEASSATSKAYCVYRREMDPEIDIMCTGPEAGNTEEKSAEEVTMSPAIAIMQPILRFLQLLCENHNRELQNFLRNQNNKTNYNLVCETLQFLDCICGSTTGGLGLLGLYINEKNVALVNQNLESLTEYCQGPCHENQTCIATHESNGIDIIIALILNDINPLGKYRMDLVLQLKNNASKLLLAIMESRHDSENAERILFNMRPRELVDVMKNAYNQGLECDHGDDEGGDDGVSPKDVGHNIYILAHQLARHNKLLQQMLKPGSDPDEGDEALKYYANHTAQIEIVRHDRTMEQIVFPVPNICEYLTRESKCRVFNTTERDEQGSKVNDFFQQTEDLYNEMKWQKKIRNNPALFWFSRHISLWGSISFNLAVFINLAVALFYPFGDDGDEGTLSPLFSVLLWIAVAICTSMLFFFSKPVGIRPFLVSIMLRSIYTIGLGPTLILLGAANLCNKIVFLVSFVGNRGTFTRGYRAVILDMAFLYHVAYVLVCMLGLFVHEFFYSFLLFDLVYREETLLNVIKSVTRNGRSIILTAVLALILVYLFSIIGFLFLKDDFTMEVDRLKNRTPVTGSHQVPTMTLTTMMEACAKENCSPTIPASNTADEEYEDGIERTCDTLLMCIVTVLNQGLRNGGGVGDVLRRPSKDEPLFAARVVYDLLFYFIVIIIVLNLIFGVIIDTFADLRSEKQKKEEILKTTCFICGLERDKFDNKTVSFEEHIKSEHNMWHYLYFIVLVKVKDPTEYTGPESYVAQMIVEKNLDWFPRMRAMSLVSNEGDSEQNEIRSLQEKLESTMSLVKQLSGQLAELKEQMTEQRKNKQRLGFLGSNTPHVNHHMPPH
UniProt Q96EW2, sequence (Q96EW2 whole entry, looked up): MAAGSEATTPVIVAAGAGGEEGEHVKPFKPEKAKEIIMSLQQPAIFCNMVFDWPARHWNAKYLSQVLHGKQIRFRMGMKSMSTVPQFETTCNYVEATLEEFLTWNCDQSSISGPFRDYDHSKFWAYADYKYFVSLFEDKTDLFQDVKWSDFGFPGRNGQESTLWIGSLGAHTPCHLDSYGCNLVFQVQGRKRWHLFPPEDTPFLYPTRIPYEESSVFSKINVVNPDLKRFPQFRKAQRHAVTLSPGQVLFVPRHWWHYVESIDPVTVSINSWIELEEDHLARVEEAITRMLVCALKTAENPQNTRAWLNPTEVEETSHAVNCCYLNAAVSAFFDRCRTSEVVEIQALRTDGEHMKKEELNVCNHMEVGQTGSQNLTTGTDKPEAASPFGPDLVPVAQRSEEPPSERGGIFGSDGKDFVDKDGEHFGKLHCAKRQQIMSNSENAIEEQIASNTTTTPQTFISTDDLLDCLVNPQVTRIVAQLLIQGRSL
UniProt Q9P2P5, sequence (Q9P2P5 whole entry, looked up): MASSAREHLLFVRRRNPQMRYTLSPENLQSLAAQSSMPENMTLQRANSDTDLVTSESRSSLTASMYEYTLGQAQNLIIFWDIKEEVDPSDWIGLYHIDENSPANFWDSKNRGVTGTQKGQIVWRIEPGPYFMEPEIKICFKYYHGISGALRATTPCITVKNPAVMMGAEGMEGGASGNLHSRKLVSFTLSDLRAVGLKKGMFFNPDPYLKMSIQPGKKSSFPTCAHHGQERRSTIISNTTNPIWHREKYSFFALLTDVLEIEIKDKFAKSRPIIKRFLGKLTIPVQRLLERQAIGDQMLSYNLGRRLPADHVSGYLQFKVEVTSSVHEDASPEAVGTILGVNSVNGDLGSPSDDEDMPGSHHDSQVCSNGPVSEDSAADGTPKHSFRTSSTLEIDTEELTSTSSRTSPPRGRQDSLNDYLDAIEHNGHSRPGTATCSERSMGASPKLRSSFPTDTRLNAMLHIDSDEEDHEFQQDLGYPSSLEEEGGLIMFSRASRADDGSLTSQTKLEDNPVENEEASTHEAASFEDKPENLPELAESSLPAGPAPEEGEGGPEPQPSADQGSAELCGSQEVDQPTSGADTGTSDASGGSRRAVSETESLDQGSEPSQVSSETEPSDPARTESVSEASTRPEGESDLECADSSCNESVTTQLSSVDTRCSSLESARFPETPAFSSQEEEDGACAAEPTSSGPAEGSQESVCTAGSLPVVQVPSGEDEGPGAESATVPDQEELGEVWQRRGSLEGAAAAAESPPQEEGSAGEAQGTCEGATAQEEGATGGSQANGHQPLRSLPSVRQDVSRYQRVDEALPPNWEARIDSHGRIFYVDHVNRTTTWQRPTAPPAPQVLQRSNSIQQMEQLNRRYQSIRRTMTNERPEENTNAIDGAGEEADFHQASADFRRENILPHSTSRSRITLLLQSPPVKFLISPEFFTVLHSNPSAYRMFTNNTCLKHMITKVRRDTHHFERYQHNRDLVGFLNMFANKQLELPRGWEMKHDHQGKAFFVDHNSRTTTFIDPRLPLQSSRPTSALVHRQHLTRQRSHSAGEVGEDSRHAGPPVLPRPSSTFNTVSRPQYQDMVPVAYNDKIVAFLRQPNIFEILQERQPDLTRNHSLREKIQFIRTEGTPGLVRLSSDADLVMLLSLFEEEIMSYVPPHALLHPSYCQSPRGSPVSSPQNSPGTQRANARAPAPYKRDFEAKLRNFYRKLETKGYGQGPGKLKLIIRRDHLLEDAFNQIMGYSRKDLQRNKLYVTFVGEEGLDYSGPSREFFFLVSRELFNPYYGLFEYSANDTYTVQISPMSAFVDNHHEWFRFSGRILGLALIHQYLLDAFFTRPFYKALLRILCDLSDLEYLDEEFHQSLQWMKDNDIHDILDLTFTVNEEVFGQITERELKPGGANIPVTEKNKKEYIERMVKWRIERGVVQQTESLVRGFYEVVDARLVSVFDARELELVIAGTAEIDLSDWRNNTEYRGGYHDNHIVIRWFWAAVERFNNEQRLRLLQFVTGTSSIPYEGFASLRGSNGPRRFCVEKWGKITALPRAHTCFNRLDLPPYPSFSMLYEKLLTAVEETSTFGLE
UniProt P02724, sequence (P02724 whole entry, looked up): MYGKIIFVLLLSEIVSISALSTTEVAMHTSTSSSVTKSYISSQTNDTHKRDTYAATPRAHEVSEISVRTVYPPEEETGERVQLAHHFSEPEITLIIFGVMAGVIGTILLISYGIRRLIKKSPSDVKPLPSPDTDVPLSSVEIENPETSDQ

Target | log2 fold change (erlotinib) | log2 fold change [1] | log2 fold change [2] | log2 fold change [3] | log2 fold change [4] | log2 fold change [5] | log2 fold change [6] | log2 fold change (IRAK-1-4 Inhibitor I) | log2 fold change (ibrutinib) | log2 fold change (ralimetinib) | log2 fold change [7] | log2 fold change [8] | log2 fold change [9] | log2 fold change [10] | log2 fold change [11] | log2 fold change [12] | log2 fold change [13] | log2 fold change [14] | log2 fold change [15] | log2 fold change [16]
ITM2B (UniProt Q9Y287) | -0.039 | 0.225 | 0.02 | -0.202 | 0.026 | 0.005 | 0.052 | 0.023 | -0.04 | 0.131 | -0.106 | -0.044 | 0.051 | -0.011 | 0.019 | -0.088 |  |  |  | 
KIAA0930 isoform 2 (UniProt Q6ICG6) |  | -0.004 |  | -0.067 | -0.229 | -0.258 | 0.203 | -0.063 | -0.16 | 0.091 | -0.085 |  | -0.014 | -0.119 | 0.042 | -0.289 | 0.099 | -0.01 | -0.032 | -0.017
IRS2 (UniProt Q9Y4H2) | 0.04 |  | -0.099 |  | 0.164 | 0.143 |  | -0.009 | -0.089 | 0.014 | 0.047 | 0.03 | 0.049 | -0.079 | 0.118 | -0.051 |  |  | -0.209 | 0.254
HNRNPM (UniProt M0QZM1) |  | 0.07 |  | 0.044 | 0.246 |  | 0.066 |  | 0.003 |  |  |  |  | 0.121 | -0.068 |  | 0.046 | 0.086 |  | 
HNRNPM (UniProt M0R019) |  | 0.224 |  | 0.178 |  |  | -0.128 |  |  |  |  |  |  |  |  |  |  |  |  | 
HYDIN (UniProt Q4G0P3) |  | -0.022 |  | 0.005 |  | 1.34 (active) | 0.036 | 0.712 |  | 0.148 | -0.071 |  |  | -0.05 |  | -0.107 | -0.054 | 0.022 | -0.076 | 0.017
HNRNPD (UniProt D6RF44) |  |  |  |  |  |  |  |  |  |  |  |  | 0.111 |  | -0.334 |  |  |  |  | 
GORASP1 (UniProt Q9BQQ3) | -0.081 | -0.026 | -0.019 | 0.05 |  | 0.01 | -0.057 | -0.023 |  | -0.01 | -0.011 | 0.019 | 0.038 | 0.027 | -0.061 | -0.034 | 0.049 | 0.018 | 0.137 | -0.02
HSPA8 (UniProt E9PN89) | 0.02 |  | -0.004 |  | -0.095 | 0.082 |  | -0.055 | 0.081 | 0.034 | -0.215 | 0.007 | -0.036 | 0.017 | 0.093 | 0.231 | -0.045 | -0.043 | -0.051 | -0.083
ITPR2 (UniProt Q14571) | 0.058 |  | 0.163 |  |  | -0.051 |  | 0.021 |  | 0.069 | -0.233 | 0.063 | -0.137 | -0.072 |  | -0.031 |  |  | -0.04 | -0.322
GYPA (UniProt P02724) | -0.109 | -0.107 | 0.13 | 0.061 | 0.059 | 0.023 | 0.048 | 0.017 | 0.318 | -0.052 | 0.054 | -0.095 |  | -0.085 | 0.018 | -0.037 | -0.004 | 0.043 | 0.102 | -0.034
ITGB1BP2 (UniProt Q9UKP3) |  | 0.017 |  | -0.001 |  |  | 0.039 |  |  |  |  |  |  | 0.139 |  |  | -0.117 | 0.09 |  | 
HNRNPUL1 (UniProt M0R247) | -0.046 |  | 0.079 |  | -0.049 |  |  |  | -0.045 |  |  | 0.016 |  |  |  |  |  |  |  | 
HNRNPL, A0A3B3ITJ4 |  |  |  |  | -0.086 |  |  |  | 0.033 |  |  |  |  |  |  |  |  |  | 0.033 | -0.104
ITPRIP (UniProt Q8IWB1) | 0.218 |  | -0.16 |  |  |  |  |  |  |  |  | 0.023 |  | 0.041 |  |  |  |  |  | 
IPP (UniProt Q9Y573) | -0.04 | -0.192 | -0.017 | -0.181 |  | 0.025 | -0.105 | -0.035 |  | 0.14 | -0.056 | -0.073 |  | -0.006 |  | 0.088 | 0.179 | 0.041 | 0.042 | -0.044
HSPBAP1 (UniProt Q96EW2) | 0.064 |  | -0.098 |  | -0.079 | -0.072 |  | -0.002 | -0.008 | -0.056 | -0.095 | 0.038 | -0.214 | -0.324 | 0.002 | 0.084 | 0.002 | 0.031 | 0.039 | 0.084
GYPA, A0A2R8Y7F9 |  |  |  |  | 0.066 |  |  |  | -0.019 |  |  |  |  |  |  |  |  |  |  | 
ISL2 (UniProt Q96A47) | -0.149 |  | 0.003 |  | 0.032 | -0.014 |  | 0.016 | 0.05 | 0.056 | -0.089 | 0.019 |  | -0.003 | -0.075 | 0.01 |  |  |  | 
HOMER3 (UniProt Q9NSC5) |  |  |  |  | -0.078 |  |  |  | -0.095 |  |  |  |  |  | -0.028 |  |  |  | -0.01 | 0.048
HMGN5 (UniProt Q5JSK9) |  |  |  |  | -0.128 |  |  |  | 0.051 |  |  |  | -0.094 |  |  |  | 0.008 | -0.076 | -0.007 | -0.005
HECW2 (UniProt Q9P2P5) | -0.012 | 0.009 | -0.093 | 0.013 |  | -0.075 | 0.023 | 0.082 |  | 0.106 | -0.148 | -0.036 | 0.019 | -0.091 | 0.116 | 0.073 | 0.029 | -0.118 |  | 
